Pol kappa inh-1: qHTS for Inhibitors of Polymerase Kappa; Potency, µM (highest dose often 107 µM), most hits filed as inhibitors; 0.53% of 400,000 active; AID 588579, 2011; purified Pol kappa, fluorescent DNA synthesis assay, 10 min
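Kinetic fluorescence screen: compound preincubated 15 min RT with 10 nM enzyme; 50 nM substrate (final) initiates; reads at 0/10 min.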
POLI inh: qHTS for Inhibitors of Polymerase Iota. DNA polymerase iota (Homo sapiens), Q9UNA4. Pol iota fluorescent replication assay, 10 min. Potency, µM (titrated, usually from 115 µM), hits mostly inhibitors. 1% of 390,000 active
Target sequence (Q9UNA4 whole entry, looked up): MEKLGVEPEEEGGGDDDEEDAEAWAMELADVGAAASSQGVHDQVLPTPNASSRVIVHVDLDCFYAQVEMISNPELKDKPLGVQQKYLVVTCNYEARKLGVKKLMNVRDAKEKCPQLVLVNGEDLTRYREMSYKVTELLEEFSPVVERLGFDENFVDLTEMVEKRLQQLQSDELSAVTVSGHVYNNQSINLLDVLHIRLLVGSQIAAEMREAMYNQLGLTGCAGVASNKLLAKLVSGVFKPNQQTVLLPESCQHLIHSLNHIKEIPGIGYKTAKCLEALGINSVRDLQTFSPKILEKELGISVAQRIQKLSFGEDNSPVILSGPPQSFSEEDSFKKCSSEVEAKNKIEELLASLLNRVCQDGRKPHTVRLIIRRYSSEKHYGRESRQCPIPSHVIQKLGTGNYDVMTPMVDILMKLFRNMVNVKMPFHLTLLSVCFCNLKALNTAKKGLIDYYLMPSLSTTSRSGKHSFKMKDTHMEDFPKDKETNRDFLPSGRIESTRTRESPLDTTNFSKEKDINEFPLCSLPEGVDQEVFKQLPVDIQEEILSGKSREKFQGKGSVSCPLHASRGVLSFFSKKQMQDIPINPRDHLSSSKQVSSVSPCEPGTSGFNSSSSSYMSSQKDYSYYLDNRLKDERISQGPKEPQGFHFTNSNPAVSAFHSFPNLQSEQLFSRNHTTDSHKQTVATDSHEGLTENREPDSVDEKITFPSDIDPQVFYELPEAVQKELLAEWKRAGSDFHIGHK
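Pol iota at 10 nM preincubated 15 min with compounds at room temperature; reaction started with fluorescent substrate, 50 nM final. Fluorescence read kinetically at 0 and 10 min; buffer-only wells as negative control.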
FEN1 inh: qHTS Assay for the Inhibitors of Human Flap endonuclease 1 (FEN1); P39748; Recombinant FEN1 flap cleavage, fluorescence, 15 min; Potency, µM (titrated, usually from 114 µM), usual class: inhibitors; 0.35% of 390,000 active; note: nearly all actives have a fitted effect of over 65% in size
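Enzyme 10 nM, 15 min RT preincubation with compound; start with substrate 50 nM final; reads at 0 and 15 min; qHTS titration, four-parameter Hill fit.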
Pol beta inh: qHTS Assay for Inhibitors of DNA Polymerase Beta; AID 485314, 2010; P06746; Pol beta primer extension/strand displacement, fluorescence kinetic; Potency, µM (doses to about 114 µM), most hits filed as inhibitors; 1.3% of 340,000 active
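Kinetic readout of DNA synthesis with strand displacement by Pol beta. Compound and 10 nM enzyme sit 15 min at room temperature; 50 nM substrate starts the reaction, read immediately and at 10 min.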
WRN helicase inh: qHTS for Inhibitors of WRN Helicase. 0.46% of 360,000 active. WRN helicase unwinding, fluorescent forked duplex, kinetic. Potency, µM (highest dose often 114 µM), most hits filed as inhibitors; note: nearly all actives have a fitted effect of over 55% in size
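Screening of the MLSMR collection measured strand separation of a quenched forked DNA duplex (100 nM) by 20 nM WRN with 2 mM ATP, all final. Compounds were preincubated with enzyme 15 min at room temperature.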
Pol eta inh-1: qHTS for Inhibitors of Polymerase Eta | recombinant Pol eta, fluorescent DNA replication assay | Potency, µM (titrated, usually from 114 µM), most hits filed as inhibitors | 1.2% of 390,000 active | AID 588591, 2011
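Pol eta at 10 nM preincubated with compounds 15 min at room temperature; reaction started with fluorescent substrate (50 nM final) and read kinetically at 0 and 10 min.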
Pol iota confirm: qHTS for Inhibitors of Polymerase Iota: Confirmatory Assay for Cherry-picked Compounds; shares compounds with Pol kappa inh-1; Pol iota primer extension, TAMRA/BHQ fluorescence; Potency, µM, usual class: inhibitors; 77% of 1,500 active; AID 720496, 2013
GALK confirm: Confirmation Assay for Inhibitors of Human Galactokinase (GALK); shares compounds with Pol eta inh-1; 70% of 150 active; AID 2015, 2009; purified GALK, Kinase-Glo ATP depletion luminescence; Potency, µM (series often up to 115 µM), actives largely listed as inhibitors
GALK redox cs: Confirmatory Assay for Inhibitors of Human Galactokinase (GALK): Phenol-HRP redox assay counterscreen | Potency, µM (titrated, usually from 115 µM), usual class: inhibitors | Phenol red-HRP H2O2 redox cycling, absorbance 600 nm | 40% of 150 active | shares compounds with Pol eta inh-1 | AID 2035, 2009
HEK293 viability: Secondary Assay for Inhibitors of Human Galactokinase (GALK): HEK-293 Cell Viability Assay | Potency, µM (top dose mostly 46.1 µM), actives largely listed as inhibitors | shares compounds with Pol eta inh-1 | 10% of 170 active | HEK-293 viability, ATP luminescence (CellTiter-Glo), 24/48 h
Pol kappa inh-2: qHTS for Inhibitors of Polymerase Kappa: Confirmatory Assay for Cherry-picked Compounds; 76% of 920 active; shares compounds with Pol eta inh-1; Potency, µM, hits mostly inhibitors; purified Pol-kappa, fluorescent strand-displacement substrate
Pol eta inh-2: qHTS for Inhibitors of Polymerase Eta: Confirmatory Assay for Cherry-picked Compounds; shares compounds with Pol eta inh-1; Pol eta primer extension, TAMRA/BHQ fluorescence, 10 min; Potency, µM, actives largely listed as inhibitors; 64% of 2,600 active
Hits are given with their value; ! = a repeat was not active; [ ] = another dose, or the depositor's remark. This is a sample that favours compounds with a hit; in the whole collection about 2.4% have one here. Calls come from the whole dose curve; as a rule, active = well fitted curve in the direction sought with a large enough effect; inconclusive = small, poorly fitted or top-dose-only effect, or another doubt; inactive = no such curve, though single readings can be large; an effect the other way counts as inactive or inconclusive.

Screening Oc1ccc2ccccc2c1C=NC12CN3CCN(CN(C3)C1)C2 returned Pol kappa inh-1 inactive, POLI inh 20µM, FEN1 inh inactive, Pol beta inh inactive, WRN helicase inh inconclusive, Pol eta inh-1 20µM, Pol iota confirm inconclusive and Pol eta inh-2 inconclusive.
`O=C1CC(c2ccco2)CC(O)=C1C=Nc1cc(Cl)ccc1Cl` (centres undefined) gave Pol kappa inh-1 inconclusive, POLI inh 22.4µM, FEN1 inh inactive, Pol beta inh 39.8µM, WRN helicase inh inconclusive, Pol eta inh-1 inconclusive, Pol iota confirm 67, Pol kappa inh-2 75.2 and Pol eta inh-2 60.1.
Screening COc1ccc(NC(=O)Cn2c(C)cc3ccccc3c2=O)c(OC)c1 returned Pol kappa inh-1 inactive, POLI inh inactive, FEN1 inh inactive, Pol beta inh inactive and Pol eta inh-1 inactive.
For COc1cc2c(cc1/C=C1/NC(=O)N(CC(=O)Nc3ccccc3)C1=O)OCO2 the results were Pol kappa inh-1 inactive, POLI inh inactive, FEN1 inh inactive, Pol beta inh inactive, WRN helicase inh inactive and Pol eta inh-1 inactive.
O=C(NCc1cccc(CNC(=O)C(=O)NCc2ccco2)c1)C(=O)NCc1ccco1 was read as Pol kappa inh-1 inactive, POLI inh inconclusive, FEN1 inh inactive, Pol beta inh 22.4µM, WRN helicase inh inconclusive, Pol eta inh-1 28.2µM, Pol iota confirm 67, Pol kappa inh-2 inconclusive and Pol eta inh-2 75.7.
`Cc1ccc(NC(=O)C(=O)NCCc2sc(-c3ccc(Cl)cc3)nc2C)cc1C` gave Pol kappa inh-1 inactive, POLI inh inactive, FEN1 inh inactive, Pol beta inh inactive and Pol eta inh-1 inactive.
For COc1ccc(O)c(/C=N/NC(=S)Nc2cccc(S(=O)(=O)N(C)C)c2)c1 the results were Pol kappa inh-1 inactive, POLI inh inactive, FEN1 inh inactive, Pol beta inh inactive, WRN helicase inh inactive and Pol eta inh-1 inactive.
`O=C(COC(=O)Cc1cccc(C(F)(F)F)c1)NCc1ccco1` gave Pol kappa inh-1 44.7µM, POLI inh inconclusive, FEN1 inh inactive, WRN helicase inh inconclusive, Pol eta inh-1 5.01µM, Pol iota confirm 59.7, Pol kappa inh-2 23.8 and Pol eta inh-2 30.1.
For CCN1C(=O)/C(=C\c2ccc(-c3ccc([N+](=O)[O-])cc3OC)o2)SC1=Nc1cccc(C(=O)O)c1 the results were Pol kappa inh-1 inactive, POLI inh inconclusive, FEN1 inh inconclusive, Pol beta inh inconclusive, WRN helicase inh inactive[11.6 µM], Pol eta inh-1 28µM and Pol eta inh-2 76.
`O=[n+]1c2c(n([O-])c3cc(F)c(N4CCCC4)cc31)CCC2` gave Pol kappa inh-1 inconclusive, POLI inh inconclusive, FEN1 inh inactive, WRN helicase inh inconclusive, Pol eta inh-1 inconclusive and Pol eta inh-2 inconclusive.
For Cc1ccc(N=Nc2c(N)nn3c(N)c(C#N)c(C)nc23)cc1 the results were Pol kappa inh-1 79.4µM, POLI inh inconclusive, FEN1 inh inconclusive, Pol beta inh 22.4µM, WRN helicase inh inactive[11.6 µM], Pol eta inh-1 inconclusive, Pol iota confirm 42.3 and Pol eta inh-2 inconclusive.
`Cc1cccc(CNc2ncnc3ccc(-c4ccoc4)cc23)c1` gave Pol kappa inh-1 inactive, POLI inh inactive, FEN1 inh inactive, Pol eta inh-1 inactive, GALK confirm inconclusive, GALK redox cs inactive and HEK293 viability inactive.
`O=C1C(SCCO)=C(SCCO)C(=O)c2ccccc21` gave Pol kappa inh-1 inconclusive, POLI inh 1.12µM!, FEN1 inh inconclusive, Pol beta inh inactive, WRN helicase inh 79.4µM, Pol eta inh-1 15.8µM, Pol iota confirm 23.8, GALK confirm 18.8µM, GALK redox cs 10.6µM, HEK293 viability inconclusive and Pol eta inh-2 23.9.
For COC/C=C/C1=CC2=CC(=O)C(C)(OC(=O)C3CCCC3)C(=O)C2=CO1 (centres undefined) the results were Pol kappa inh-1 50µM, POLI inh inconclusive, FEN1 inh 40µM, Pol beta inh 40µM, WRN helicase inh 79µM, Pol eta inh-1 20µM and Pol eta inh-2 48.
Screening COc1ccc(C2CC(c3ccccc3)=NN2C(=O)CCCC(=O)O)cc1 (centres undefined) returned Pol kappa inh-1 inactive, POLI inh inactive, FEN1 inh inactive, Pol beta inh inactive, WRN helicase inh inactive and Pol eta inh-1 inactive.
Screening CC(=O)c1ccc(S(=O)(=O)N2Cc3ccccc3CC2C(=O)O)cc1 (centres undefined) returned Pol kappa inh-1 50.1µM, POLI inh inconclusive, FEN1 inh inactive, Pol beta inh 12.6µM, WRN helicase inh inconclusive, Pol eta inh-1 5.01µM, Pol iota confirm 26.7 and Pol eta inh-2 15.1.
O=C(CCCCCn1c(SCc2ccncc2)nc2ccccc2c1=O)NCc1ccco1 was read as Pol kappa inh-1 inconclusive, POLI inh 14µM, FEN1 inh inactive, Pol beta inh 40µM, WRN helicase inh inconclusive, Pol eta inh-1 79µM, Pol iota confirm 47 and Pol eta inh-2 76.

Compound activity from PubChem.
